Among the data in PubChem BioAssay (Tox21) are Potency and outcome values, retold here.

Experiment [1] can be described thus: qHTS assay for small molecule agonists of the p53 signaling pathway (AID 651631; calls by dose curve; note: nearly all actives have a fitted effect of over 15% in size). An outline of the steps:
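Stably transfected HCT-116 cells (beta-lactamase behind p53 response elements) get compounds after a 5 h settling period; 16 h later at 37 °C, FRET substrate is loaded and fluorescence read after 2 h.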
For orientation: Quantitative high-throughput screening tests each substance at several concentrations.

Experiment [2] in a line: qHTS assay for small molecules that induce genotoxicity in human embryonic kidney cells expressing luciferase-tagged ATAD5 (AID 651632). Note: nearly all actives have a fitted effect of over 15% in size. Note: potency is the fitted concentration of half-maximal effect. An outline of the steps: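 HEK293T cells carrying a luciferase reporter tagged to ATAD5 were exposed to compound or DMSO vehicle for 16 hr at 37C, 5% CO2. Amplite was added, and after 30 min at room temperature luciferase activity was read as a marker of ATAD5 induction.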

Experiment [3] can be described thus: qHTS assay for small molecule agonists of the p53 signaling pathway - cell viability (AID 651633; calls by dose curve;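 note: p53RE-bla HCT reporter cells with a stable beta-lactamase p53 reporter; series mostly up to about 83 µM; nearly all actives have a fitted effect of over 30% in size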). Put shortly:
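p53RE-bla cells, seeded at 4,000 per well and rested 5 h at 37 C/5% CO2, received compounds in DMSO for 16 h at 37 C. CellTiter-Glo was then added, and luminescence was read after 30 min at room temperature to gauge cytotoxicity.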

Experiment [4] is described as follows: qHTS assay for small molecules that induce genotoxicity in human embryonic kidney cells expressing luciferase-tagged ATAD5 - cell viability (AID 651634; calls by dose curve; note: nearly all actives have a fitted effect of over 25% in size). An outline of the steps: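 HEK293T cells expressing luciferase-tagged ATAD5 were exposed to compound or DMSO for 15.5 hr at 37C, 5% CO2. Viability was then read as live-cell protease activity by CellTiter-Fluor fluorescence after 30 min at 37C.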

Experiment [5] can be described thus: qHTS assay for small molecule disruptors of the mitochondrial membrane potential (AID 720635). An outline of the steps: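 HepG2 cells (2,000/well) attached overnight at 37C, then took compound for 1 hr at 37C, 5% CO2. Mito-MPS dye was added for 30 min; fluorescence was read at 490/535 nm (monomers) and 540/590 nm (aggregates).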
Experiment [6] can be described thus: qHTS assay to test for compound auto fluorescence at 590 nm (red) in HepG2 cells (AID 720674). Put shortly:
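Rose Bengal sodium served as the red fluorophore standard. HepG2 monolayers (overnight attachment, MEM with 10% FBS) were exposed to test compounds for 1 hr at 37 C and read at Ex 540/Em 590 nm.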

Experiment [7] in a line: qHTS assay to test for compound auto fluorescence at 535 nm (green) in HepG2 cells (AID 720675).
A short description of experiment [8]: qHTS assay to test for compound auto fluorescence at 460 nm (blue) in HEK293 cells (AID 720678). Put shortly:
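HEK293, 2,000 cells/well, 10% dialyzed FBS; attach 4-5 hr 37C; pin compound or DMSO; o/n 37C/5% CO2; fluorescence 405/460 nm; triamterene-equivalent units.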

Experiment [9] can be described thus: qHTS assay to test for compound auto fluorescence at 590 nm (red) in HEK293 cells (AID 720679). An outline of the steps:
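Intensity at 540nm excitation and 590nm emission is reported as Rose Bengal sodium-equivalent autofluorescence. Measurements followed overnight exposure (37C, 5% CO2) of HEK293 cells, 2,000 per well, to 23 nL compound.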

The nature of experiment [10]: qHTS assay to test for compound auto fluorescence at 535 nm (green) in HEK293 cells (AID 720680).
A short description of experiment [11]: qHTS assay to test for compound auto fluorescence at 460 nm (blue) in HEK293 cell free culture (AID 720681). Put shortly:
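Test compounds were pinned into cell-free culture medium (DMEM with 10% FBS) and fluorescence was read directly at Ex/Em 405/460 nm. Signals were expressed as fluorescence equivalents of triamterene, with DMSO vehicle as control.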

Experiment [12] is described as follows: qHTS assay to test for compound auto fluorescence at 535 nm (green) in HEK293 cell free culture (AID 720682). An outline of the steps:
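Using fluorescein as calibrant, autofluorescence was quantified at 485/535 nm in cell-free DMEM containing 10% FBS after pintool addition of compound or vehicle.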

A short description of experiment [13]: qHTS assay to test for compound auto fluorescence at 590 nm (red) in HEK293 cell free culture (AID 720683). Put shortly:
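Tox21 10K library compounds were pinned into cell-free DMEM with 10% FBS and fluorescence was read at excitation 540 nm. Activity is expressed as Rose Bengal sodium equivalency.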

Experiment [14] can be described thus: qHTS assay to test for compound auto fluorescence at 590 nm (red) in HepG2 cell free culture (AID 720684). Put shortly: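 Measured in medium alone (MEM containing 10% FBS) following pintool addition of compound; emission at 590 nm with 540 nm excitation, referenced to Rose Bengal sodium.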
Experiment [15] in a line: qHTS assay to test for compound auto fluorescence at 460 nm (blue) in HepG2 cell free culture (AID 720685). An outline of the steps: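 Compound (23 nL) or DMSO pinned into cell-free MEM with 10% FBS; blue fluorescence read at 405/460 nm excitation/emission, expressed as auto-fluorescence equivalency to triamterene.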
Experiment [16] can be described thus: qHTS assay to test for compound auto fluorescence at 535 nm (green) in HepG2 cell free culture (AID 720686).
The nature of experiment [17]: qHTS assay to test for compound auto fluorescence at 460 nm (blue) in HepG2 cells (AID 720687). Put shortly: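 Cells (2,000/well in MEM with 10% FBS) attached overnight at 37 C, then were exposed to compound or DMSO for 1 hr at 37 C, 5% CO2. Fluorescence read at Ex/Em 405/460 nm, expressed as triamterene-equivalent signal.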
A short description of experiment [18]: qHTS assay for small molecule disruptors of the mitochondrial membrane potential - cell viability (AID 720634; calls by dose curve;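 note: human HepG2 liver cancer cells; series mostly up to about 83 µM; nearly all actives have a fitted effect of over 20% in size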). An outline of the steps:
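HepG2 cells seeded overnight at 37 C, then exposed to compound or DMSO for 1 hr at 37 C, 5% CO2. m-MPI dye added, then CellTiter-Glo for 30 min at room temperature; viability read as ATP luminescence.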

Experiment [19] has as its target Glucocorticoid receptor (Homo sapiens) (UniProt P04150). Nature of the experiment: qHTS assay to identify small molecule agonists of the glucocorticoid receptor (GR) signaling pathway (AID 720691; active = well fitted activation curve with a large enough effect in the signal ratio in the repeat runs, not every such curve was filed as active; the % refers to the signal ratio). Put shortly: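 GR-bla HeLa cells (beta-lactamase reporter under glucocorticoid response element) were plated 4 h at 37 C/5% CO2, given compounds in DMSO, and incubated 18 h at 37 C. LiveBLAzer B/G FRET substrate was added for 2 h at room temperature, then fluorescence intensity read.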

Experiment [20] shares this target. Kind of experiment: qHTS assay to identify small molecule antagonists of the glucocorticoid receptor (GR) signaling pathway (AID 720692; active = well fitted inhibition curve with a large enough effect in the signal ratio in the repeat runs, not every such curve was filed as active; the % refers to the signal ratio). Put shortly:
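GR-bla HeLa cells (beta-lactamase reporter under glucocorticoid response element) were pre-plated 4 h at 37 C, treated with compounds plus 5 nM dexamethasone (final) for 18 h, then read by LiveBLAzer B/G FRET fluorescence after 2 h.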

Values without a mark were called inactive. Inconclusive results are not listed. Active and inactive are the calls of the source. Unless noted, calls come from the whole dose curve; as a rule, active = well fitted curve in the direction sought with a large enough effect in the repeat runs; inconclusive = weak or mixed curves; inactive = no such curve, though single readings can be large; an effect the other way counts as inactive or inconclusive.

Sequence of Glucocorticoid receptor (Homo sapiens) (P04150 whole entry, looked up): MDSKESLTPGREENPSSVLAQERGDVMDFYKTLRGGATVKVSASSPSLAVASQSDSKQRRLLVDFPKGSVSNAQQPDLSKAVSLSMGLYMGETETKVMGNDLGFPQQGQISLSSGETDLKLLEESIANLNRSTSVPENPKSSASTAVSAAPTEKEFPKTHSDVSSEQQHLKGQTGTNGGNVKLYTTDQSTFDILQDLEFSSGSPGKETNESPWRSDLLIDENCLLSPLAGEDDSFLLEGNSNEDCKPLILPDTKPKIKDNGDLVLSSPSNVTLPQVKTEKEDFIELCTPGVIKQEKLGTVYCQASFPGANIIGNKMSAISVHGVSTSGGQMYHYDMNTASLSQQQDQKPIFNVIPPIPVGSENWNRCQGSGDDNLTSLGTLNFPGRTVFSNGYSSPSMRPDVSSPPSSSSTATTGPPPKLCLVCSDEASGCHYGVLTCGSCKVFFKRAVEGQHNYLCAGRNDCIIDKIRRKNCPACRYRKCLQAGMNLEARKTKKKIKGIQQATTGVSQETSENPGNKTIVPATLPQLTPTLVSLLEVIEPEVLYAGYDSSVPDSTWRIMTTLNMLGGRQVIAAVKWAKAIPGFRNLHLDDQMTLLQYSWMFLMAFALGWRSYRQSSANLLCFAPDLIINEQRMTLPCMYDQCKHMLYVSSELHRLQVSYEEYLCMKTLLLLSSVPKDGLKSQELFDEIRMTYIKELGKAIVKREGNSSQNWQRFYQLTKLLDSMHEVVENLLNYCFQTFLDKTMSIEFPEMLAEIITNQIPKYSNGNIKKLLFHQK

`COc1cc(-c2ccc(=O)[nH]n2)ccc1OC(F)F`: the Potency entry in experiment [1], in experiment [3], in experiment [4] and in experiment [5] was “inactive” throughout. In addition, in experiment [2], the Potency was 13.3 µM (active). For the same molecule, the result in experiment [6], in experiment [7], in experiment [8], in [9], in experiment [10] and in [11] was inactive. In addition, the result in experiment [12], in [13], in experiment [14], in experiment [15], in experiment [16] and in experiment [17] was inactive.
In the case of `CC(=O)N[C@H]1[C@H]([C@H](O)[C@H](O)CO)OC(C(=O)O)=C[C@@H]1N=C(N)N`, the Potency result in [1], in experiment [2], in experiment [3], in experiment [4], in experiment [19] and in experiment [20] was “inactive” throughout. Further, the result in experiment [18], in [6], in experiment [7], in experiment [8], in experiment [9] and in experiment [10] was inactive. For the same molecule, the molecule was classed as inactive in [11], in experiment [13], in experiment [14], in experiment [15], in experiment [16] and in [17].
As to `CCOc1ccccc1OCC`, the Potency entry in [1], in [2], in experiment [3], in [4], in experiment [5] and in experiment [19] was “inactive” in each case. Also, the call in experiment [6], in [7], in experiment [8], in experiment [9], in [10] and in experiment [11] was inactive. For the same molecule, the molecule was classed as inactive in experiment [13], in experiment [14], in experiment [15], in [16] and in experiment [17].
As for `CCCCOCCOC(=O)CCCCCCCCC(=O)OCCOCCCC`, the Potency result in experiment [1], in [2], in experiment [3] and in experiment [4] was “inactive” throughout. Further, the call in experiment [18], in experiment [6], in experiment [7], in experiment [8], in experiment [9] and in [10] was inactive. Also, the call in experiment [11], in [12], in experiment [13], in experiment [15] and in experiment [16] was inactive.
As for `O=C1CCCCCCCCCCCCCCO1`, the Potency result in experiment [1], in [2], in experiment [3], in [4], in experiment [5] and in experiment [19] was “inactive” in each case. For the same molecule, the Potency entry in experiment [20] was “inactive”. For the same molecule, the molecule was classed as inactive in experiment [6], in experiment [7], in [8], in experiment [9], in experiment [10] and in experiment [11]. The result in experiment [12], in [13], in [14], in [15], in experiment [16] and in experiment [17] was inactive.
For the molecule `CCCCCCCCCCCCCCCCCCO`, the Potency entry in experiment [1], in experiment [2], in experiment [3], in [4], in experiment [5] and in [19] was “inactive” each time. Moreover, the Potency result in experiment [20] is “inactive”. The molecule was called inactive in experiment [6], in experiment [7], in [8], in experiment [9], in experiment [10] and in [11]. The molecule was classed as inactive in experiment [12], in experiment [13], in experiment [14], in experiment [15], in [16] and in experiment [17].
